Rows were chosen to be rich in hits. Some 0.77% of all compounds tested hit in one or more screens of this group.
TbPYK inhibitor – T. brucei pyruvate kinase inhibition; Potency, µM (titrated, usually from 76.8 µM), without a hit: at the highest dose activity, negative = inhibition, most hits filed as inhibitors; actives 0.12% (n = 410,000); TbPYK enzyme, Kinase-Glo Plus ATP luminescence, 45 min; Q57TT1; AID 624173; note: potency is the fitted concentration of half-maximal effect; % is set by controls: 0 for no effect and ±100 for the full control effect; nearly all actives have a fitted effect of over 50% in size
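TbPYK + substrate in 50 mM TEA pH 7.2, 100 mM KCl, 10 mM MgCl2, 0.05% BSA, 0.01% Tween-20; cpd pinned; ADP 130 uM final; 45 min RT; Kinase-Glo Plus 10 min; luminescence endpoint.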
RE007 growth inh – less growth of the S. pombe RE007 Vpr strain; S. pombe RE007 Vpr strain, BacTiter-Glo ATP luminescence, 24 h; Potency, µM (top dose mostly 92.2 µM), without a hit: at the top dose activity change, negative = less growth, actives largely listed as inhibitors; actives 0.21% (n = 360,000); active = well fitted falling curve with a large enough effect; inconclusive = small, poorly fitted or top-dose-only effect; inactive = no such curve, though single readings can be large or run the other way; note: potency is the fitted concentration of half-maximal effect; % is set by controls: 0 for no effect and ±100 for the full control effect; nearly all actives have a fitted effect of over 50% in size
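Fission yeast RE007 carrying one integrated HIV-1 vpr copy, seeded at OD 0.01 in PMG+AL medium with 23 nL pinned compound. Grown 24 h at 30 degrees; viability read by BacTiter-Glo luminescence after 5 min.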
LmPK inh – blocks Leishmania mexicana pyruvate kinase activity; Q27686; purified LmPK, Kinase-Glo ATP luminescence, 1 h; Potency, µM (series often up to 57.5 µM), for the others: at the highest dose activity change, negative = inhibition, most hits filed as inhibitors; actives 0.37% (n = 290,000); note: potency is the fitted concentration of half-maximal effect; % is set by controls: 0 for no effect and ±100 for the full control effect
Target sequence (Q27686 whole entry, looked up): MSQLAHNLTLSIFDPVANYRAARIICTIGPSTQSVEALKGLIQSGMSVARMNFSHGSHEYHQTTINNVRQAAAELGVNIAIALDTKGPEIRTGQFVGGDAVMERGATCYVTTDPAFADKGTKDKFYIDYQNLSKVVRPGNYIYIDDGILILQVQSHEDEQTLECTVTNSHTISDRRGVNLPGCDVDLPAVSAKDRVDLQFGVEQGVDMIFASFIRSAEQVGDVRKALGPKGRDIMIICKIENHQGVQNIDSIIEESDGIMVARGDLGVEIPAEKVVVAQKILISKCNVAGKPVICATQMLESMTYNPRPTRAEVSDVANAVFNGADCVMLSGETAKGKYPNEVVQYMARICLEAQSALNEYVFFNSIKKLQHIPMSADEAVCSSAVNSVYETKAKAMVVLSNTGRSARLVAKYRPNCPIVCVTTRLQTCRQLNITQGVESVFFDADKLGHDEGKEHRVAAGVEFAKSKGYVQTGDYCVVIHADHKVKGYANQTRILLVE
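Kinase-Glo luminescence read after 1 h RT reaction of 0.1 nM LmPK with 0.5 mM PEP and 0.1 mM ADP. Activity scaled between uninhibited and enzyme-free controls.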
NS1 function inh – blocks influenza NS1 protein function | Potency, µM (series often up to 46.1 µM), inactives show at the highest dose activity, positive = more growth | actives 0.4% (n = 270,000) | AID 2326; calls by dose curve; note: potency is the fitted concentration of half-maximal effect; actives are rising curves; nearly all actives have a fitted effect of over 50% in size
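Recovery from NS1-induced slow growth read by OD600 in budding yeast switched to galactose assay medium (pH 6.0, -URA) at 1:100 dilution. Compound 23 nl per well; the matching strain lacking NS1 serves as control.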
Flu NS1 inh – influenza NS1 function inhibition validation. shares compounds with NS1 function inh. influenza NS1 function cell assay, 15-point titration. activity change, negative = inhibition, % at 32.9 µM. 1,400 tested, under 10 active; calls by dose curve; note: 0% is about no effect
PR8 titer – reduces influenza A/PR/8/34 replication in MDCK cells; shares compounds with NS1 function inh; MDCK infected influenza A/PR/8/34, virus titer TCID50; stronger effect = lower value; virus titer (log TCID50), log10 TCID50 at 5 µM; actives 30% (n = 95); AID 504647; call rule not given here
Active calls of the source: *; [ ] = dose if it differs, or a comment. Unless noted, calls come from the whole dose curve; as a rule, active = well fitted curve in the direction sought with a large enough effect; inconclusive = small, poorly fitted or top-dose-only effect, or another doubt; inactive = no such curve, though single readings can be large; an effect the other way counts as inactive or inconclusive.

COc1cc(NC(=O)CSc2nc3ccccc3n2-c2ccccc2)c(C)cc1[N+](=O)[O-] was read as TbPYK inhibitor 2.3%, LmPK inh 5.4%, NS1 function inh 22.4µM*, Flu NS1 inh -3.6 and PR8 titer 7.66.
`COc1ccccc1N1CCN(C(=O)c2oc3ccccc3c2N)CC1` gave TbPYK inhibitor -5.5%.
O=C(COc1ccc(Cl)cc1)NNC(=S)NCc1ccccc1 was read as TbPYK inhibitor -2.6%, RE007 growth inh -2.1%, LmPK inh 0.1%, NS1 function inh 5.62µM* and Flu NS1 inh inconclusive.
`Cc1ncc([N+](=O)[O-])n1CCOC(=O)Nc1ccc(Cl)c(Cl)c1` gave TbPYK inhibitor 1.9%, RE007 growth inh -4.4%, LmPK inh -0.2%, NS1 function inh inconclusive and Flu NS1 inh -0.8.
Cc1ccc(C)c(N2CCN(C(=O)C3CCC(CNS(=O)(=O)c4ccc(Br)s4)CC3)CC2)c1 (stereo not drawn) was read as TbPYK inhibitor 1.8%.
`Cc1cccn2c(=O)c3cc(C(=O)NCc4ccccc4Cl)sc3nc12` gave TbPYK inhibitor 2.5%.
For O=C(CSc1ccc(-c2nc3ccccc3[nH]2)cn1)Nc1ccc(S(=O)(=O)N2CCCC2)cc1 the results were TbPYK inhibitor -7.5%, RE007 growth inh -7.0%, LmPK inh -0.4%, NS1 function inh 14.1µM* and Flu NS1 inh 9.3.
For CC1CCN(C(=O)CSc2nc3ccccc3c(=O)n2Cc2ccc3c(c2)OCO3)CC1 the results were TbPYK inhibitor -2.7%, RE007 growth inh 15.3%, LmPK inh 5.7%, NS1 function inh inconclusive and Flu NS1 inh inconclusive.
Screening CC1(C)N=C(N)NC(Nc2ccc(Br)cc2)=N1 returned TbPYK inhibitor -1.7%, RE007 growth inh 25.9%, LmPK inh 2.7%, NS1 function inh 7.94µM* and Flu NS1 inh -0.8.
`Cc1cc(C)c(OCCN2C(=O)NC(C)(C)C2=O)c(Cl)c1` gave RE007 growth inh 5.8%[3.69 µM], LmPK inh 2.1%, NS1 function inh inconclusive and Flu NS1 inh -31.7.
Screening COc1ccc(C2(CNC(=O)CCC(=O)O)CCCC2)cc1 returned TbPYK inhibitor -11.4%, RE007 growth inh 7.4%, LmPK inh -2.4%, NS1 function inh 12.6µM* and Flu NS1 inh 8.7.
For O=C(O)CSc1nnc(CSc2nc3ccccc3s2)n1-c1ccccc1 the results were TbPYK inhibitor -29.2%, RE007 growth inh 10.7%, LmPK inh -2.4% and NS1 function inh 3.7%.
O=C(C[n+]1cc(-c2ccccc2)n2c1CCC2)Nc1nc(-c2ccccc2)cs1 was read as TbPYK inhibitor 2.4%, RE007 growth inh 8.5%, LmPK inh -2.3% and NS1 function inh 2.3%.
For COc1ccc(N2C(=O)CC(N3CCN(c4ccccc4)CC3)C2=O)cc1 (stereo not drawn) the results were TbPYK inhibitor -1.0%, RE007 growth inh -7.4%, LmPK inh -5.5% and NS1 function inh 2.6%.
O=C(COC(=O)c1c2c(nc3ccccc13)/C(=C\c1cccs1)CCC2)Nc1ccccc1 was read as TbPYK inhibitor -3.5%, RE007 growth inh -13.9%, LmPK inh 4.0% and NS1 function inh 24.2%.
Cc1cc2cc(CNC(=O)c3ccc(C)c([N+](=O)[O-])c3)ccc2[nH]1 was read as TbPYK inhibitor -0.7%, RE007 growth inh 7.8%, LmPK inh 3.4%, NS1 function inh 8.91µM* and Flu NS1 inh -23.0.
For CC1Oc2ccccc2N(CC(=O)N2CCCc3ccccc32)C1=O (stereo not drawn) the results were TbPYK inhibitor -11.9%, RE007 growth inh 2.3%, LmPK inh 1.1% and NS1 function inh -10.6%.
For Cc1cc(C)c(NC(=O)CSCc2c(C)noc2C)c(Cl)c1 the results were TbPYK inhibitor 3.4% and RE007 growth inh 8.6%.
Screening C[C@@]12CCC(=O)C=C1CC[C@H]1C2[C@@H](O)C[C@]2(C)[C@@H]1CC[C@@]2(O)C(=O)CO (stereo partly drawn) returned NS1 function inh -5.5%.
For COc1ccc(-c2cn3c(n2)sc2cc(C(=O)NCCc4ccc(OC)cc4OC)ccc23)cc1 the results were TbPYK inhibitor -3.3%.
`Cc1ccccc1S(=O)(=O)Nc1nc2ccccc2nc1N1CCc2ccccc2C1` gave TbPYK inhibitor 6.4%, RE007 growth inh 4.6%, LmPK inh -3.7%, NS1 function inh 17.8µM* and Flu NS1 inh -7.4.
CCCCCCC(=O)N(O)C1CC(=O)N(c2ccc(Br)cc2)C1=O (stereo not drawn) was read as TbPYK inhibitor -32.8%, RE007 growth inh inconclusive, LmPK inh inconclusive and NS1 function inh -66.4%.
Screening CCCCCc1cc(O)c2c(c1)OC(C)(C)c1ccc(C)cc1-2 returned TbPYK inhibitor 8.5%.
For CC12CCC(=O)CC1CCC1C2CCC2(C)C1CCC2(C)O (stereo not drawn) the results were TbPYK inhibitor -9.6%.
`Cc1cc(N2CCCC2)nc(-c2ccccc2O)n1` gave TbPYK inhibitor -8.8%, RE007 growth inh -14.1%, LmPK inh 7.8%, NS1 function inh 0.708µM* and Flu NS1 inh -23.2.
Screening COc1ccc(C(=O)Nc2ccc(-n3nncc3-c3ccc(OC)c(OC)c3)cc2)cc1 returned TbPYK inhibitor -10.0%.
COC(=O)C(O)(c1c(C)[nH]n(-c2ccccc2)c1=O)C(F)(F)F (stereo not drawn) was read as TbPYK inhibitor -1.3%, RE007 growth inh inconclusive, LmPK inh -6.5%, NS1 function inh 8.91µM* and Flu NS1 inh inconclusive.
For O=[N+]([O-])c1ccccc1NCc1c(O)ccc2ccccc12 the results were TbPYK inhibitor -0.2%, LmPK inh 6.2%, NS1 function inh 8.91µM* and Flu NS1 inh 7.8.
`O=C(O)c1cc(N/N=C/c2ccc(N3CCOCC3)s2)ccc1Cl` gave TbPYK inhibitor inconclusive, RE007 growth inh 8.2%, LmPK inh 1.5%, NS1 function inh 11.2µM* and Flu NS1 inh 23.1.
Screening COC(=O)c1c(C)oc2ccc(N(C(=O)c3ccncc3)S(=O)(=O)c3ccccc3)cc12 returned TbPYK inhibitor -9.6%, RE007 growth inh -4.4%, LmPK inh -4.0% and NS1 function inh 3.3%.
Screening Cc1cc(NC(=O)/C=C/c2cccc(Cl)c2)n(-c2nc3ccccc3[nH]2)n1 returned TbPYK inhibitor 0.4%, RE007 growth inh -20.2%, LmPK inh -6.3%, NS1 function inh 1.78µM* and Flu NS1 inh 7.4.
